In the supplement of paper PMC6331611:
± gives the standard deviation of the averaged measurements. In all, about 1,600 compounds were measured (“normalized intracellular growth (luminescence, IQM-normalized) in RAW264.7 macrophages”: median about 1, lowest 2% from about 0.43 on). What follows is part of a selection rich in the lowest values, with near analogues and random picks from the rest.

System: Salmonella enterica serovar Typhimurium SL1344
Test: normalized intracellular growth (luminescence, IQM-normalized) in RAW264.7 macrophages (fraction of plate interquartile mean); higher = more bacterial growth (less inhibition)
Conditions: 10 µM

SMILES	normalized intracellular growth (time point: T3 (3 h))	normalized intracellular growth (time point: Tfinal (~6 h))
C[CH2][Hg][S]c1ccccc1C(=O)[O-].[Na+]	0.4 ± 0.083	0.819 ± 0.26
CC([C@H](O)c1ccccc1)N(C)C (stereo not given in full)	0.977 ± 0.096	1.08 ± 0.12
Oc1ccc(Cl)cc1	1.02 ± 0.017	1.13 ± 0.023
C=C/C=C\CC1=C(C)[C@@H](OC(=O)[C@@H]2[C@@H](/C=C(\C)C(=O)OC)C2(C)C)CC1=O.C=C/C=C\CC1=C(C)[C@@H](OC(=O)[C@@H]2[C@@H](C=C(C)C)C2(C)C)CC1=O	1.01 ± 0.014	0.938 ± 0.13
CN1C[C@H](C(=O)N[C@]2(C)O[C@@]3(O)[C@@H]4CCCN4C(=O)[C@H](Cc4ccccc4)N3C2=O)C=C2c3cccc4[nH]cc(c34)C[C@H]21	1.03 ± 0.02	0.769 ± 0.38
CCn1cc(C(=O)O)c(=O)c2cc3c(cc21)OCO3	0.923 ± 0.032	0.192 ± 0.011
O=C([O-])Cc1ccccc1.[Na+]	1.15 ± 0.043	0.699 ± 0.11
N=C1NC(=O)N2CC12 (stereo not given)	1.051 ± 0.0073	0.853 ± 0.12
O=[N+]([O-])OCC(CO[N+](=O)[O-])O[N+](=O)[O-]	1.01 ± 0.044	0.68 ± 0.22
CCCCOC(=O)c1ccccc1C(=O)OCCCC	1.029 ± 0.01	1.11 ± 0.15
CC(O)CN1CCN(CC(=O)[O-])CCN(CC(=O)[O-])CCN(CC(=O)[O-])CC1.[Gd+3] (stereo not given)	0.946 ± 0.083	1.23 ± 0.098
CC[C@H]1[C@@H]2C[C@H]3[C@@H]4N(C)c5ccccc5[C@]45C[C@@H]([C@@H]2[C@H]5O)N3[C@@H]1O	1.07 ± 0.066	0.799 ± 0.035
CC(=O)[O][Hg][c]1ccccc1	0.575 ± 0.093	0.336 ± 0.15
C#CC(C)(O)CC (stereo not given)	0.971 ± 0.038	0.758 ± 0.24
Oc1ccc(Cl)cc1Cc1cc(Cl)ccc1O	1.03 ± 0.02	0.859 ± 0.13
CCN1C[C@]2(COC)[C@H](O)C[C@H](OC)[C@@]34[C@@H]5C[C@@]6(O)[C@H](OC(=O)c7ccccc7)[C@@H]5[C@@](OC(C)=O)([C@@H]([C@H](OC)[C@H]23)[C@@H]14)[C@@H](O)[C@@H]6OC	0.971 ± 0.025	0.837 ± 0.045
OC[C@@H](O)[C@H]1O[C@@H]2O[C@H](C(Cl)(Cl)Cl)O[C@@H]2[C@H]1O	1.01 ± 0.039	1.07 ± 0.077
Oc1cc(Cl)ccc1Oc1ccc(Cl)cc1Cl	0.343 ± 0.083	0.256 ± 0.12
CC[C@@H](C(=O)[C@@H](C)[C@@H](O)[C@H](C)[C@@H]1O[C@@H]([C@@H](CC)C(=O)O)CC[C@@H]1C)[C@H]1O[C@]2(C=C[C@@H](O)[C@]3(CC[C@@](C)([C@H]4CC[C@](O)(CC)[C@H](C)O4)O3)O2)[C@H](C)C[C@@H]1C	1.06 ± 0.083	0.73 ± 0.13
CC[C@@H](c1cccc(O)c1)[C@@H](C)CN(C)C	1.09 ± 0.081	0.708 ± 0.38
